Here are results for 22 compounds from PubChem BioAssay (Tox21).

Several values for one entry are separate records, joined by “and”; a condition that tells them apart may be missing. Equal entries are not always repeated. Records with an inconclusive call do not appear. Activity calls are given as the source filed them. Unless noted, the call rests on the fitted dose curve; in most records, active means well fitted curve in the direction sought with a large enough effect in the repeat runs; inconclusive means weak or mixed curves; inactive means no such curve, though single readings can be large; an effect the other way counts as inactive or inconclusive.

The nature of experiment [1]: qHTS assay for small molecule agonists of the p53 signaling pathway (AID 651631; calls by dose curve; further: nearly all actives have a fitted effect of over 15% in size; further: potency means the concentration at half of the fitted maximal effect). In a few lines: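 We treat p53RE-bla HCT-116 cells with compounds for 16 h at 37 °C, add LiveBLAzer B/G FRET substrate for 2 h at room temperature, and measure fluorescence intensity.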
(In general: In qHTS, concentration-response curves come from the screen itself.)

Experiment [2] is described as follows: qHTS assay for small molecules that induce genotoxicity in human embryonic kidney cells expressing luciferase-tagged ATAD5 (AID 651632). Further: nearly all actives have a fitted effect of over 15% in size. In a few lines:
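HEK293T cells carrying luciferase-tagged ATAD5 were given compound or DMSO vehicle and incubated 16 hr at 37C, 5% CO2. Luciferase activity was read after 30 min at room temperature with Amplite; a rise signals genotoxic stress.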

Experiment [3] in a line: qHTS assay for small molecule agonists of the p53 signaling pathway - cell viability (AID 651633; calls by dose curve; further: nearly all actives have a fitted effect of over 30% in size; further: potency means the concentration at half of the fitted maximal effect). In outline:
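Viability counter-read: CellTiter-Glo luminescence (30 min, room temperature) in the same p53RE-bla plates. These plates had been exposed to compounds for 16 h at 37 C.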

A short description of experiment [4]: qHTS assay for small molecules that induce genotoxicity in human embryonic kidney cells expressing luciferase-tagged ATAD5 - cell viability (AID 651634; calls by dose curve; further: nearly all actives have a fitted effect of over 25% in size; further: potency means the concentration at half of the fitted maximal effect). In outline: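 HEK293T cells carrying luciferase-tagged ATAD5, 2,000 cells/well, exposed to compound for 15.5 hr at 37C. Viability read as live-cell protease activity by CellTiter-Fluor fluorescence after 30 min at 37C.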

A short description of experiment [5]: qHTS assay for small molecule disruptors of the mitochondrial membrane potential - cell viability (AID 720634; calls by dose curve; further: nearly all actives have a fitted effect of over 20% in size; further: potency means the concentration at half of the fitted maximal effect). In outline: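 HepG2 cells, 2,000 per well, attached overnight, then treated 1 hr at 37 C, 5% CO2. Viability read as ATP by CellTiter-Glo luminescence after 30 min at room temperature. Read in the same wells as the m-MPI membrane-potential dye assay.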

A short description of experiment [6]: qHTS assay for small molecule disruptors of the mitochondrial membrane potential (AID 720635). Further: potency means the concentration at half of the fitted maximal effect. In outline: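 Mitochondrial membrane potential tracked with Mito-MPS dye, red aggregates (ex 540/em 590 nm) against green monomers (ex 490/em 535 nm). Compound treatment 1 hr at 37C, dye 30 min in HepG2.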
The nature of experiment [7]: qHTS assay to test for compound auto fluorescence at 590 nm (red) in HepG2 cells (AID 720674). In a few lines:
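1 hr compound incubation on HepG2 cells, 37 C, 5% CO2; plate read ex 540 nm / em 590 nm; intensities reported as Rose Bengal sodium equivalents.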

Experiment [8] can be described thus: qHTS assay to test for compound auto fluorescence at 590 nm (red) in HEK293 cells (AID 720679). In a few lines: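 Red channel, Ex/Em 540/590nm; signal expressed as equivalency to Rose Bengal sodium. HEK293, 2,000 cells/well, 10% dialyzed FBS; 23 nL compound pinned after 4-5 hr attachment; overnight 37C/5% CO2 before reading.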
Experiment [9] can be described thus: qHTS assay to test for compound auto fluorescence at 535 nm (green) in HepG2 cells (AID 720675).
A short description of experiment [10]: qHTS assay to test for compound auto fluorescence at 460 nm (blue) in HEK293 cells (AID 720678). In outline: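 Blue read-out at excitation 405 nm and emission 460 nm follows overnight compound exposure of HEK293 cells at 37C in 5% CO2. Activity is given as auto fluorescence equivalency to triamterene.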

Regarding `CO[C@H](C(=O)[C@@H](O)[C@@H](C)O)C1Cc2cc3cc(O[C@H]4C[C@@H](O[C@H]5C[C@@H](O)[C@H](O)[C@@H](C)O5)[C@@H](O)[C@@H](C)O4)c(C)c(O)c3c(O)c2C(=O)[C@H]1O[C@H]1C[C@@H](O[C@H]2C[C@@H](O[C@H]3C[C@](C)(O)[C@H](O)[C@@H](C)O3)[C@H](O)[C@@H](C)O2)[C@H](O)[C@@H](C)O1` (some centres undefined), the Potency in [1] was 42.2 nM (active) and 53.1 nM (active); in experiment [6] it was 27.8 µM (active). Besides, the Potency entry in experiment [2], in experiment [3], in experiment [4] and in experiment [5] was “inactive” in each case. For the same compound, the call in [7] and in experiment [8] was inactive.

With `C[C@]12O[C@H](C[C@]1(O)CO)n1c3ccccc3c3c4c(c5c6ccccc6n2c5c31)CNC4=O`, the Potency in experiment [1] is 0.075 µM (active); in experiment [3], 0.944 µM (active); in experiment [4], 4.73 µM (active); in [6], 3.76 µM (active). Further, the Potency entry in experiment [2] and in [5] was “inactive” throughout. Besides, the call in experiment [7] and in experiment [8] was inactive.

For the compound `O=C1CCC(c2ccccc2)(C2CCN(Cc3ccccc3)CC2)C(=O)N1` (centres undefined), the Potency result in [1], in [2], in experiment [3], in experiment [4], in experiment [5] and in experiment [6] was “inactive” in each case. Also, the Potency entry in [9] was “inactive”. Further, the compound was called inactive in experiment [7] and in experiment [8].

On to `O=C(CCCN1CCN2CCCC2C1)c1ccc(F)cc1` (centres undefined), for which the Potency entry in experiment [1], in experiment [2], in experiment [3], in [4], in experiment [5] and in [6] was “inactive” each time. The Potency entry in experiment [9] was “inactive”. Moreover, the compound was classed as inactive in [7] and in experiment [8].

For the compound `CCCCCCCCCCCC[n+]1ccc2ccccc2c1`, the Potency is 26.6 µM (active) in [1], 29.8 µM (active) in experiment [3], 7.5 µM (active) in experiment [4] and 2.98 µM (active) in experiment [6]. In addition, the Potency entry in experiment [2], in experiment [5] and in [10] was “inactive” each time. Besides, the outcome in experiment [7] and in [8] was inactive.

Turning to `Cc1cc(C(=O)NCCc2ccc(S(=O)(=O)NC(=O)NN3CCCCCC3)cc2)no1`, the Potency entry in [1], in experiment [2], in experiment [3], in [4], in experiment [5] and in experiment [6] was “inactive” each time. Moreover, the Potency result in [10] was “inactive”. In addition, the compound was classed as inactive in experiment [7] and in [8].

As for `C[C@@H]1O[C@@H]1P(=O)(O)O`, the Potency result in [1], in experiment [2], in [3], in [4], in experiment [5] and in experiment [6] was “inactive” each time. In addition, in experiment [9], the Potency entry is “inactive”. For the same compound, the result in experiment [7] and in experiment [8] was inactive.

On to `CO/N=C(\C(=O)N[C@@H]1C(=O)N2C(C(=O)[O-])=C(C[n+]3cccc4c3CCC4)CS[C@H]12)c1csc(N)n1`, for which the Potency entry in [1], in experiment [2], in [3], in experiment [4], in [5] and in experiment [6] was “inactive” in each case. Further, the Potency result in [9] and in [10] was “inactive” throughout. For the same compound, the outcome in experiment [8] was inactive.

As to `CC1CCCCN1CCCOC(=O)c1ccccc1` (centres undefined), the Potency entry in [1], in experiment [2], in [3], in experiment [4], in [5] and in experiment [6] was “inactive” each time. Moreover, the Potency entry in [9] and in [10] was “inactive” throughout. The result in [7] and in [8] was inactive.

Turning to `FC(F)(F)COCC(F)(F)F`, the Potency result in [1], in [2], in experiment [3], in [4], in experiment [5] and in [6] was “inactive” each time. Also, the Potency result in experiment [9] was “inactive”. Also, the call in experiment [7] and in experiment [8] was inactive.

Regarding `CCOc1ccc(S(=O)(=O)O)c2cccnc12`, the Potency entry in experiment [1], in [2], in [3], in experiment [4], in experiment [5] and in experiment [6] was “inactive” throughout. For the same compound, the Potency entry in experiment [10] was “inactive”. Moreover, the call in [7] and in experiment [8] was inactive.

Regarding `COc1c(O)cc2c(c1O)[C@@H]1O[C@H](CO)[C@@H](O)[C@H](O)[C@H]1OC2=O`, the Potency entry in [1], in [2], in [3], in [4], in [5] and in [6] was “inactive” in each case. Besides, the Potency entry in experiment [9] was “inactive”. The call in [7] and in experiment [8] was inactive.

`O=C(O)Cc1nn(Cc2ccc(Br)cc2F)c(=O)c2ccccc12`: the Potency entry in [1], in [2], in experiment [3], in experiment [4], in experiment [5] and in experiment [6] was “inactive” in each case. For the same compound, the Potency entry in experiment [10] is “inactive”. For the same compound, the call in experiment [7] and in experiment [8] was inactive.

In the case of `c1ccc(-n2cnnn2)cc1`, the Potency entry in experiment [1], in experiment [2], in experiment [3], in [4], in [5] and in [6] was “inactive” each time. Moreover, the Potency result in experiment [9] and in experiment [10] was “inactive” in each case. Moreover, the compound was called inactive in experiment [7] and in [8].

Take `CCCCCCCCOC(=O)c1cc(O)c(O)c(O)c1`: the Potency in experiment [1] is 61.1 µM (active); in experiment [3], 54.5 µM (active); in experiment [5], 13.7 µM (active); in [6], 6.11 µM (active). Also, the Potency entry in [2] and in experiment [4] was “inactive” in each case. Moreover, the result in experiment [7] and in [8] was inactive.

For `C/C=C/C1=C(C(=O)O)N2C(=O)[C@@H](NC(=O)[C@H](N)c3ccc(O)cc3)[C@H]2SC1`, the Potency result in experiment [1], in experiment [2], in [3], in experiment [4], in experiment [5] and in [6] was “inactive” each time. For the same compound, in experiment [9], the Potency entry is “inactive”. Also, the compound was called inactive in experiment [7] and in experiment [8].

Consider `O=C(O)c1cc2cc(Cc3cccnc3)ccc2o1`, for which the Potency entry in experiment [1], in [2], in experiment [3], in experiment [4], in [5] and in [6] was “inactive” throughout. Moreover, the Potency result in experiment [10] is “inactive”. The result in [7] and in experiment [8] was inactive.

Regarding `COc1ccc([C@@H]2CC(=O)c3c(O)cc(O[C@@H]4O[C@H](CO[C@@H]5O[C@@H](C)[C@H](O)[C@@H](O)[C@H]5O)[C@@H](O)[C@H](O)[C@H]4O)cc3O2)cc1O`, the Potency result in experiment [1], in experiment [2], in experiment [3], in experiment [4], in experiment [5] and in experiment [6] was “inactive” each time. For the same compound, the Potency entry in experiment [9] and in experiment [10] was “inactive” in each case. In addition, the outcome in experiment [7] and in experiment [8] was inactive.

On to `CCN(CC)CCOC[C@H]1O[C@@H](O)[C@H](OCCN(CC)CC)[C@@H](O)[C@@H]1O`, for which the Potency result in [1], in experiment [2], in [3], in experiment [4], in experiment [5] and in [6] was “inactive” each time. Further, the Potency result in experiment [10] was “inactive”. Further, the call in experiment [7] and in experiment [8] was inactive.

In the case of `C[C@@H]1O[C@@H](OC[C@H]2O[C@@H](Oc3c(-c4ccc(OCCO)c(OCCO)c4)oc4cc(OCCO)cc(O)c4c3=O)[C@H](O)[C@@H](O)[C@@H]2O)[C@H](O)[C@H](O)[C@H]1O`, the Potency entry in experiment [1], in [2], in experiment [3], in experiment [4], in [5] and in [6] was “inactive” throughout. Moreover, the Potency result in experiment [9] is “inactive”. The compound was called inactive in experiment [7] and in experiment [8].

For the compound `NS(=O)(=O)c1cc(Cl)c(Cl)c(S(N)(=O)=O)c1`, the Potency entry in experiment [1], in experiment [2], in [3], in [4], in experiment [5] and in experiment [6] was “inactive” throughout. For the same compound, the Potency entry in experiment [9] and in experiment [10] was “inactive” in each case. In addition, the call in experiment [8] was inactive.

With `S=C1NC=NC2N=CNC12` (centres undefined), the Potency is 3.44 µM (active) in experiment [1], 0.545 µM (active) in experiment [3] and 4.86 µM (active) in experiment [6]. Moreover, the Potency entry in experiment [2], in experiment [4], in experiment [5], in [9] and in [10] was “inactive” throughout. The call in experiment [7] and in experiment [8] was inactive.
